Screens deposited in PubChem BioAssay by National Center for Advancing Translational Sciences (NCATS).
An excerpt weighted towards active compounds, which were near 5.7% of everything screened.
HT1080-NT tox – kills 2HG-producing HT-1080-NT fibrosarcoma cells | hit rate 1.6% among 360,000 | AID 686970 | HT-1080-NT fibrosarcoma viability, CellTiter-Glo ATP luminescence, 48 h | Potency, µM (titrated, usually from 46.1 µM), for the others: at the highest dose activity, negative = less viability, actives largely listed as cytotoxic;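 further: NT is the 2HG producing partner of a matched IDH1 knockdown line; 0% = DMSO-treated cells and -100% = media-only wells without cells; nearly all actives have a fitted effect of over 55% in size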
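Luminescent CellTiter-Glo readout after 48 hours of compound exposure at 37 degrees C defined viability of HT-1080-NT cells. Activity was normalized to DMSO wells and cell-free media wells; concentration-response curves were fitted and assigned curve classes.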
HT1080 IDH1KD tx – toxicity to HT-1080 IDH1 knockdown cells (counter line); HT-1080 IDH1 knockdown viability, ATP luminescence, 48 h; Potency, µM (titrated, usually from 46.1 µM), for the others: at the highest dose activity, negative = toxicity, hits mostly cytotoxic; hit rate 2% among 360,000; AID 686971;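 further: 0% = DMSO wells and -100% = cell-free medium wells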
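% activity derives from luminescence (CellTiter-Glo), normalised to DMSO and no-cell wells. HT-1080-IDH1KD cells, 750/well, had 48 h compound exposure at 37 °C.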
KB-V1 MDR tox – kills drug-selected multidrug resistant KB-V1 cells; KB-V1 MDR cells viability, CellTiter-Glo, 72 h; hit rate 3.4% among 400,000; AID 1347076; Potency, µM (titrated, usually from 46.1 µM), actives largely listed as cytotoxic; further: nearly all actives have a fitted effect of over 60% in size
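Cytotoxicity via CellTiter-Glo luminescence after 72 h compound exposure at 37 degrees C. Cells: drug-selected KB-V1 line, DMEM phenol-red free plus 10% FBS. Compounds tested at multiple concentrations; normalized data fitted to concentration-effect curves.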
KB-3-1 tox – KB-3-1 parental cell cytotoxicity; KB-3-1 viability, CellTiter-Glo ATP luminescence, 72 h; Potency, µM (highest dose often 46.1 µM), usual class: cytotoxic; hit rate 1.4% among 400,000; AID 1347075; further: nearly all actives have a fitted effect of over 60% in size
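KB-3-1 parental drug-naive adenocarcinoma cells in DMEM/10% FBS, incubated 72 h at 37 C with pin-transferred compounds across a concentration series. Viability by CellTiter-Glo luminescence; concentration-response curves fitted after normalization.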
* marks the source's active call; other numbers are inactive results; i = inactive; ? = inconclusive; . = not tested or not shown; [ ] = dose if it differs, or a comment. The call rests on the fitted dose curve; in most records, active means well fitted curve in the direction sought with a large enough effect; inconclusive means small, poorly fitted or top-dose-only effect, or another doubt; inactive means no such curve, though single readings can be large; an effect the other way counts as inactive or inconclusive. Unless noted, on the % scale 0 is the no-effect control and ±100 the full control effect; potency means the concentration at half of the fitted maximal effect.

SMILES	HT1080-NT tox	HT1080 IDH1KD tx	KB-V1 MDR tox	KB-3-1 tox
COCCNC(=O)CSc1nc(-c2ccccc2C)nc2c1c(=O)n(C)c(=O)n2C	.	.	i	i
CC(C)CC(N)c1csc(Nc2cc(Oc3ccccc3)ncn2)n1 (configuration not stated)	21µM*	-24%	?	i
CCOC(=O)c1c(C)[nH]c(C)c1S(=O)(=O)N(C)CC(=O)N1CCN(c2ccccc2OC)CC1	.	.	?	i
COc1ccc(-c2ccc(SC)nn2)cc1	21µM*	23µM*	9.2µM*	8.2µM*
Cc1cccc(N=C2NC(=O)/C(=C/c3cccs3)S2)c1	-1%	-12%	i	i
COc1ccc(-n2ncc3c(NCc4cccs4)ncnc32)cc1	0%	0%	i	i
CC(C)NC(=O)Cn1ncn2c(cc3cc(F)ccc32)c1=O	.	.	i	i
CCC(C)N(C(=O)c1csnn1)C(C(=O)NCc1ccc(F)cc1)c1ccco1 (configuration not stated)	2%	4%	16µM*	i
O=[N+]([O-])c1ccc2nc(NN=Cc3ccc(O)cc3)sc2c1	?	29µM*	?	i
O=C(NNc1cccc(Cl)c1)c1cccnc1Oc1ccccc1	?	6.5µM*	i	i
CCC(=O)N(C(=O)CC)N1CCN(c2ccncc2S(=O)(=O)N2CCCCC2)CC1	3%	-1%	i	0.029µM*
Cc1cc(C)c2[nH]c(=O)c(CN(CC3CCCO3)C(=S)Nc3ccccc3)cc2c1 (configuration not stated)	3%	11%	i	i
CC(C)(C)NCc1cccn1-c1sc2c(c1C#N)CCCC2	0%	5%	16µM*	i
COc1cccc(NC(=O)c2sc3nc(N4CCOCC4)c4c(c3c2N)CC(C)(C)OC4)c1	.	.	i	i
CC(C(=O)Nc1ccc(Cl)cc1)c1ncc(C(F)(F)F)cc1Cl (configuration not stated)	-18%	-24%	26µM*	i
O=C(Nc1nc(-c2ccc3ccccc3c2)cs1)C1CCN(S(=O)(=O)c2cccs2)CC1	-7%	-20%	2.6µM*	4.6µM*
CCOC(=O)Cn1c(=NC(=O)c2ccc([N+](=O)[O-])s2)sc2ccccc21	-4%	1%	?	4.6µM*
COc1ccc(N=C2SC(CC(=O)Nc3cccc(Cl)c3)C(=O)N2Cc2ccco2)cc1 (configuration not stated)	?	16µM*	?	?
Cc1cc(NC(=O)NC(=O)c2ccccc2NC(=O)CN)ccc1Oc1ncc(Br)cn1	0.52µM*	?	?	1.2µM*
Cc1ccc(SC[C@H](C)CN2CC[C@H](O)CCC2=O)cc1	.	.	i	i
COc1cccc(NC(=O)Nc2nc(-c3ccc(OC)c(OC)c3)cs2)c1	12µM*	7.3µM*	?	18µM*
O=S(=O)(c1ccccc1)c1nc(-c2ccccc2Cl)oc1NCCCN1CCOCC1	-16%	-33%	i	i
Cn1cnc([N+](=O)[O-])c1S(=O)(=O)Oc1cccc2ccccc12	1.2µM*	2.6µM*	?	?
CN(C)c1ccc(CNCCC(Cc2ccccc2)c2ccco2)cc1 (configuration not stated)	18µM*	23µM*	?	?
COC(=O)Nc1nc(C)c(C(=O)c2ccccc2)s1	?	?	7.3µM*	?
SMILES	HT1080-NT tox	HT1080 IDH1KD tx	KB-V1 MDR tox	KB-3-1 tox
CCOC(=O)CSc1nc2c(sc3ccccc32)c(=O)n1Cc1ccc(OC)cc1	.	.	i	i
COc1ccc(CNC(=O)C2CCCN(S(=O)(=O)c3ccc4c(ccn4C)c3)C2)c(OC)c1 (configuration not stated)	.	.	i	i
O=C1NC(c2ccc(Br)cc2)Nc2ccccc21 (configuration not stated)	5.8µM*	12µM*	6.5µM*	?
O=C(CSc1ccc2nc(-c3ccccc3)cn2n1)Nc1ccccc1	.	.	i	i
COc1ccccc1CNC(=O)C1CCN(S(=O)(=O)c2ccc3c(ccn3C)c2)CC1	.	.	i	i
C/C(=N\NC(=O)C1(C)CC1(Br)Br)c1ccc(NC(=O)c2ccc(C)o2)cc1 (configuration not stated)	0%	-9%	21µM*	?
CCc1ccc(-n2nnc(-c3nc(-c4cccs4)no3)c2N)cc1	.	.	i	i
Cc1cccc(-c2nnc(NC(=O)c3ccc(Cl)cc3)o2)c1	?	?	13µM*	?
C=CC[n+]1c(-c2ccc(C)cc2)csc1Nc1c(C)n(C)n(-c2ccccc2)c1=O	-9%	-10%	?	?
O=C(Nc1ccc(OC(F)F)cc1)c1nc(S(=O)(=O)Cc2ccccc2F)ncc1Cl	.	.	i	?
CNc1cc2c(cc1S(=O)(=O)Nc1ccc(C)c(C)c1)CCC(=O)N2	.	.	i	i
COc1ccc(Cl)cc1NC(=O)c1ccc2c(c1)CCCN2S(C)(=O)=O	.	.	i	i
O=C(Nc1ccccc1Cl)[C@H](CSCc1ccccc1)N1Cc2ccccc2C1=O	.	.	i	i
O=C(Cc1ccc(F)cc1)NO	17%	20%	.	.
Cc1cccc2sc(NC(=O)c3ccc(OCC4CCCO4)cc3)nc12 (configuration not stated)	0%	-11%	?	i
OC1CC2CCC(C1)N2CCCN1c2ccccc2Sc2ccc(Cl)cc21 (configuration not stated)	?	4.6µM*	?	?
CCCSCCCNC(=O)c1ccc2nc(Cc3ccccc3)oc2c1	.	.	i	i
NC(=O)c1cc[n+](CC2=C(C(=O)O)N3C(=O)[C@@H](NC(=O)[C@@H](c4ccccc4)S(=O)(=O)[O-])[C@H]3SC2)cc1	13%[92.2 µM]	17%[92.2 µM]	.	.
Nn1cnnc1N/N=C/c1cc(Br)cc(Br)c1O	-21%	?	2.3µM*	?
O=C(c1cc(-c2ccccc2)nc2ccccc12)N1CCc2ccccc2C1	3%	12%	18µM*	?
COc1ccccc1NC(=O)CCn1nc(-c2ccccc2OC)c2c(C)cc(C)nc21	.	.	?	i
C(=N\n1cnnc1)/c1cccc(Oc2ccccc2)c1	4%	2%	i	i
COc1ccccc1NS(=O)(=O)c1cc(NC(=O)CNC(=O)c2cc(C)cc(C)c2)ccc1C	5%	0%	18µM*	i
COc1ccccc1C(=O)NC(=O)Nc1cccc(Cl)c1	-9%	1%	i	i
Cc1ccc2[nH]c(=O)c(CN(CC3CCCO3)S(=O)(=O)c3c(C)ccc4nsnc34)cc2c1 (configuration not stated)	5%	-4%	6.5µM*	?
